In PubChem BioAssay (Tox21):
Inconclusive results are not listed. Activity calls are given as the source filed them. Calls come from the whole dose curve; as a rule, active = well fitted cell-killing curve with a large enough effect in the repeat runs; inconclusive = weak or mixed curves, or effect the other way; inactive = no such curve, though single readings can be large or run the other way.

Assay: qHTS assay to identify small molecule antagonists of the glucocorticoid receptor (GR) signaling pathway - cell viability counter screen (AID 720693); note: nearly all actives have a fitted effect of over 55% in size
Settings: GR-bla HeLa viability, CellTiter-Glo luminescence, 18 h, with 5 nM dexamethasone present; series mostly up to 58.5 µM; viability change, negative = cytotoxic: at the top concentration
From the text: National Center for Advancing Translational Sciences [NCATS]
NIH Chemical Genomics Center [NCGC]
U.S. Environmental Protection Agency [EPA]
National Institutes of Environmental Health Sciences [NIEHS]
National Toxicology Program [NTP]
U.S. Food and Drug Administration [FDA]
The Glucocorticoid receptor (GR) is one of the members of the nuclear receptor family of ligand-dependent transcription factors. GR plays a critical role in carbohydrate, protein and lipid metabolisms and programmed cell death. CellSensor GR-bla HeLa cell line (Invitrogen) contains a beta-lactamase reporter gene under the control of the glucocorticoid response element stably integrated into HeLa cells, a cervical cancer cell line that expresses glucocorticoid receptor. The activation of the reporter gene under culture conditions can be detected by fluorescence intensity. This cell line has been used to screen the Tox21 10K compound library and to identify the compounds that inhibit the GR signaling. The cytotoxicity of the Tox21 compound library against the GR-bla HeLa cell line was tested in parallel by measuring the cell viability using CellTiter-Glo assay in the same wells.
Tox21 Assay Protocol Summary:
The GR-bla HeLa cells were dispensed at 1500 cells/5 ul/well in 1536-well black wall/clear bottom plates using a Multidrop Combi (ThermoFisher Scientific, Waltham, MA) dispenser. After the assay plates were incubated at a 37 C/5% CO2 incubator for 4 hours, 23 nL of compounds dissolved in DMSO, positive controls or DMSO only was transferred to the assay plate by a pintool station (Kalypsys, San Diego, CA), followed by addition of 1 uL of dexamethasone (5 nM, final concentration in the well). The plates were incubated at 37 C for 18 hours. After 1 uL of LiveBLAzerTM B/G FRET substrate was added using a Flying Reagent Dispenser (Aurora Discovery, San Diego, CA), the plates were incubated at room temperature (RT) for 2 hours, and fluorescence intensity was measured by an Envision plate reader (PerkinElmer, Shelton, CT). After measurement of bla assay, 3 ul CellTiter-Glo (Promega, Madison, WI) was added to measure the cytotoxicity and the plates were then incubated at RT for 30 min. The luminescence was measured using a ViewLux (Perkin Elmer) plate reader.
% is set by controls: 0 for no effect and ±100 for the full control effect.

Structure (SMILES)	viability change, negative = cytotoxic	outcome
CC(C)NCC(O)COc1ccc(CCOCC2CC2)cc1 (stereo not given)	-4.11% (inactive)	
O=C(O)C(=O)Cc1c[nH]c2ccccc12	9.27% (inactive)	
CCCCNCCCC	-1.51% (inactive)	
Cn1cnc2c(F)c(Nc3ccc(Br)cc3Cl)c(C(=O)NOCCO)cc21	-0.86% (inactive)	
CC(=O)OC(C)OC(C)=O	-2.53% [at 78.9 µM] (inactive)	
CCCCC(CC)COC(=O)COc1cc(Cl)c(Cl)cc1Cl (stereo not given)	-9.64% (inactive)	
CCOC(=O)CS	-6.42% [at 78.9 µM] (inactive)	
O=C(O)c1ccccc1Nc1cc(Cl)ccc1C(=O)O	-0.818% (inactive)	
O=C(O)CN(CCN(CC(=O)O)CC(=O)O)CCN(CC(=O)O)CC(=O)O	4.65% (inactive)	
C1CSCCS1	2.3% (inactive)	
CCC(=O)Nc1ccc(O)cc1	11.7% (inactive)	
O=C(O)[C@@H]1CSCN1	-0.0519% (inactive)	
Nc1cccc(S(=O)(=O)O)c1	-4.8% (inactive)	
O=C1CCC(C2CCCCC2)CC1	20.8% (inactive)	
CN(CC1(C)CCCO1)S(=O)(=O)c1ccc(Cl)c(S(N)(=O)=O)c1 (stereo not given)	-0.299% (inactive)	
CCN(CCCc1ccccc1)CCCc1ccccc1	-1.47% [at 27 µM] (inactive)	
CC1=C(CC(=O)O)c2cc(F)ccc2/C1=C\c1ccc(S(C)(=O)=O)cc1	10.7% (inactive)	
CN1CCN(C2=Nc3ccccc3Oc3ccc(Cl)cc32)CC1	1.3% [at 27 µM] (inactive)	
O=C1N(c2ccccc2)c2ccccc2C1(Cc1ccncc1)Cc1ccncc1	-8.2% (inactive)	
O=C(O[C@@H](C(=O)O)[C@@H](OC(=O)c1ccccc1)C(=O)O)c1ccccc1	-1.04% [at 78.9 µM] (inactive)	

Structure (SMILES)	viability change, negative = cytotoxic	outcome
C=CCCCCCCCCO	17.6% (inactive)	
CCOC(=O)c1ccccc1O		inactive
CN1CCN(c2c(F)cc3c(=O)c(C(=O)O)cn4c3c2SCC4)CC1	-5.86% (inactive)	
COc1ccc(Nc2ccc(OC)cc2)cc1	-10.4% [at 78.9 µM] (inactive)	
CCCCN1C[C@H](O)[C@@H](O)[C@H](O)[C@H]1CO	23.7% (inactive)	
O=C1C=CC(=O)O1	3.97% [at 78.9 µM] (inactive)	
C=O		inactive
CCN(CC)CC1CCCCN1CC(=O)N1c2ccccc2C(=O)Nc2cccnc21 (stereo not given)	4.64% (inactive)	
CCOc1ccc2nc(N)sc2c1	6.11% (inactive)	
CC(=O)Oc1cc(C(C)C)c(OCCN(C)C)cc1C	6.35% [at 27 µM] (inactive)	
CCC/C=C/CO	12.1% (inactive)	
Cc1c(-c2ccccc2)oc2c(C(=O)OCCN3CCCCC3)cccc2c1=O	3.14% [at 27 µM] (inactive)	
CC(C)Nc1nc(N)nc(Cl)n1	2.57% (inactive)	
C=Cc1ccccc1		inactive
c1ccc(CN(CC2=NCCN2)c2ccccc2)cc1	-2.54% (inactive)	
CCCCCCCCCC/C=C/C#N	9.75% (inactive)	
COc1ccccc1N1CCN(CCCNc2cc(=O)n(C)c(=O)n2C)CC1		inactive
Cc1nc(-c2ccccn2)ncc1C(=O)Nn1cc(C)c2cc(F)ccc21	-8.15% (inactive)	
O=CCCc1ccccc1	2.7% (inactive)	
CC(C)CCCCCCc1ccc(OCCOCCO)cc1	-10.1% [at 78.9 µM] (inactive)	
